# Source: PubChem BioAssay
# Luciferase inh: Photinus pyralis luciferase inhibition; P08659; purified P. pyralis luciferase, luminescence, biochemical; Potency, µM (series often up to 115 µM), actives largely listed as inhibitors; AID 1347043; hit rate 2.5% among 76,000; also: nearly all actives have a fitted effect of over 65% in size
# Target sequence (P08659 whole entry, looked up): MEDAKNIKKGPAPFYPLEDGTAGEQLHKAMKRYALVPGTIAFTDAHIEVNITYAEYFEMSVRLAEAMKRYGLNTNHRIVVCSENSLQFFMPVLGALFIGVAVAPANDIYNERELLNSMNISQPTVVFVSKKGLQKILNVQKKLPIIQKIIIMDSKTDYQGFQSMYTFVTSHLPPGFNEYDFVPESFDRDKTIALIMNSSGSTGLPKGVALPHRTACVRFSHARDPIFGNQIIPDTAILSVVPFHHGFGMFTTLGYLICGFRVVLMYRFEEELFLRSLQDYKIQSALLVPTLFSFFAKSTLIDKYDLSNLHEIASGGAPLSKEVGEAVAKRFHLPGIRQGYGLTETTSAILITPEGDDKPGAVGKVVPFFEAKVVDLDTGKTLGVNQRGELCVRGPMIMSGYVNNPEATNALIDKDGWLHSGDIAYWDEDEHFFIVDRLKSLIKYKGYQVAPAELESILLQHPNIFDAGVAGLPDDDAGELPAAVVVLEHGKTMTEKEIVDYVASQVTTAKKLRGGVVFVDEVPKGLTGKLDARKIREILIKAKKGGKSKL
#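 Cell-free enzyme assay, 10nM P. pyralis luciferase, luciferin and ATP each at 10uM. Inhibition profiled over a 6-point titration, read as luminescence.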
# HEK cytotox: HEK 293 cell cytotoxicity; Potency, µM (series often up to 115 µM), hits mostly inhibitors; HEK 293 viability, ATP luminescence (CellTiter-Glo), 48-72 h; hit rate 6.6% among 94,000; also: nearly all actives have a fitted effect of over 60% in size
#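 Cells seeded first (HEK 293, 250 cells/well), then compound added by pintool. Incubation ran 48 or 72 hr at 37 degree Celsius. CellTiter-Glo was added and luminescence imaged after 10 min at room temperature.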
# hNpr1 antagonist: blocks ANP-stimulated signaling of human Npr1 receptor; P16066; HEK293 hNpr1 GloSensor cGMP, ANP-stimulated luminescence; Potency, µM (series often up to 46.3 µM), hits mostly inhibitors; hit rate 1.6% among 76,000; AID 1347048; calls by dose curve; also: nearly all actives have a fitted effect of over 60% in size
#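 Compound pre-incubated 30 min at room temperature on GloSensor-loaded HEK293 cells stably carrying hNpr1 and the pGS-40F cGMP biosensor. Stimulation uses hNppA at 0.1 nM final; luminescence is taken at baseline and 20 min post-agonist.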
# GPT2 inhibitor: GPT2 alanine aminotransferase inhibition; Q8TD30; Recombinant GPT2, coupled pyruvate oxidase/HRP Amplex Red fluorescence; Potency, µM (top dose mostly 57.7 µM), actives largely listed as inhibitors; hit rate 0.25% among 100,000; AID 1671188; also: nearly all actives have a fitted effect of over 60% in size
#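 Fluorescence of coupled pyruvate oxidase/HRP/Amplex Red system (50uM Amplex, 30 min, dark) reports pyruvate formed by GPT2. Enzyme reaction: 10ng/uL GPT2, 2mM L-alanine, 250uM a-KG, 30 min room temperature, pH 7.5; 50uM AOA control.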
# 3T3 cytotox: kills NIH 3T3 cells | Potency, µM (doses to about 96.7 µM), most hits filed as inhibitors | hit rate 4.3% among 94,000 | NIH 3T3 viability, CellTiter-Glo ATP luminescence, 48-72 h; also: nearly all actives have a fitted effect of over 55% in size
#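 First NIH 3T3 cells are plated at 400 cells/well; next compound is pinned in; then plates incubate 48 or 72 hr at 37 °C; finally CellTiter-Glo is added and luminescence read after 10 min.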
# Hits are given with their value; 0 = inactive; ? = inconclusive; - = no result given; ! = repeats disagree; [ ] = another dose, or the depositor's remark. Sampled rows, rich in hits. Any-hit rate of the full collection: about 10%. Unless noted, calls follow the shape of the dose curve; as a rule, active = well fitted curve in the direction sought with a large enough effect; inconclusive = small, poorly fitted or top-dose-only effect, or another doubt; inactive = no such curve, though single readings can be large; an effect the other way counts as inactive or inconclusive.
SMILES,Luciferase inh,HEK cytotox,hNpr1 antagonist,GPT2 inhibitor,3T3 cytotox
CC(C)CN1CCC[C@H]1c1nc(-c2ccnc(N3CCOCC3)c2)no1,0,89µM,0,0,?
C=CCN1C[C@@H]2C[C@@H](C(=O)OCC)N(C(=O)c3ccc(C)cc3)c3cccc(c32)C1=O,-,0,-,0,?
O=C(NCc1cccc(Cl)c1)C1CN(C2CCCC2)C(=O)N1 (stereo unspecified),-,0,-,0,0
O=C(c1ccccc1F)N1CCCC(c2nnnn2-c2ccccc2)C1 (stereo unspecified),-,0,-,0,0
CCc1nc2c(c(-c3ccc(O)cc3)n1)CCN(Cc1ccc(C(F)(F)F)cc1)CC2,0,45µM,?,?,?
O=C1CC2(CCN(Cc3cccs3)CC2)Oc2cc(Cl)ccc21,16µM!,?,0,0,?
N#Cc1cccc(-c2c(C(=O)NCc3cccc(C(F)(F)F)c3)nc3sccn23)c1,-,35.5µM,-,0,?
COc1ccc(OC)c(C(O)Cn2ccn3nc(-c4cccs4)cc3c2=O)c1 (stereo unspecified),0,35µM,0,0,?
Cn1cccc1CN1CCC(Oc2ccccc2-c2nc(-c3ccncc3)no2)C1 (stereo unspecified),-,?,-,0,39.8µM
CNC(=O)C1CCN(c2nccc(Nc3ccccc3OC)n2)CC1,-,?,-,0,?
COc1cccc(-c2cnc([C@@H]3COCCN3Cc3cnc4ccccc4c3)[nH]2)c1,0,100µM,0,0,0
Cc1ccc(CCNC(=O)C2CCN(c3cc(C(F)(F)F)nc(C)n3)CC2)cc1,0,?,0,0,0
O=C1CC2(CCN(C(=O)C3CCCN3C(=O)c3ccccc3)CC2)Oc2ccccc2N1 (stereo unspecified),-,0,-,0,0
O=C(NCCN1CCCCC1)c1ccc(-c2ccc(N3CCSCC3)nc2)cc1,0,35.5µM,0,0,28.2µM
O=C(NCc1ccccc1F)C1CCc2nnc(CN[S+](=O)([O-])c3ccccc3Cl)n21 (stereo unspecified),-,0,-,0,0
Cc1ccc(-c2noc([C@@H]3Cc4nc[nH]c4CN3Cc3ccc(N(C)C)cc3)n2)cc1,?,89.1µM,?,0,100µM
COc1cccc(NC(=O)c2ccnc(-c3nnc4ccc(N(C)C)nn34)c2)c1,0,?,0,0,32µM
Cc1nc2c(c(-c3ccc(O)cc3)n1)CN(C(=O)Nc1ccccc1)CCC2,0,0,0,0,0
NCc1ccc(-c2cccc(O)c2)cc1,-,89µM,-,0,89µM
CC1CCC2(CC1)OCC(C(=O)NCc1ccccc1F)N2C(=O)c1ccccc1F (stereo unspecified),0,79.4µM,0,0,0
COCCN1C(=O)[C@@H]2C[C@@H](CN2C2CCCC2)Oc2ccccc21,0,?,0,0,0
O=C(NC1CCCC1)N1c2ccccc2CC1c1nc(C2CC2)no1 (stereo unspecified),20µM,?,?,0,?
CCNC(=O)N1CCC(Cc2ccc(C(=O)N3CCN(c4ccccc4)CC3)cc2)CC1,-,?,-,0,?
COc1ccc(N2Cc3c(NCC(C)(C)C)ncnc3N(C)CC2=O)cc1,0,0,0,?,0
Cc1ccc(-c2ccc(CN)cc2)c(C)c1,-,32µM,-,0,32µM
SMILES,Luciferase inh,HEK cytotox,hNpr1 antagonist,GPT2 inhibitor,3T3 cytotox
COc1cccc(CC(=O)N2CCN(c3cc(-c4ccc(Cl)cc4)[nH]n3)CC2)c1,0,?,?,0,?
CC(=O)NC1CCCN(c2ccc3nnc(C)n3n2)C1 (stereo unspecified),-,0,-,-,0
O=C(c1ccc(C(F)(F)F)cc1)N1CCC2(CC1)CNc1ccccc1[S+](=O)([O-])N2,0,50.1µM,0,0,0
O=C(NCCc1ccccc1)C1CCCN1Cc1ccc(-c2cncnc2)cc1 (stereo unspecified),-,?,-,0,?
O=C(NCCc1ccccn1)C1CN(C2CCCC2)C(=O)N1 (stereo unspecified),-,0,-,0,0
O=C(c1ccc(Cl)cc1)N1CC2(CCN(Cc3ccc(Cl)cc3)CC2)Cc2ccccc21,-,40µM,-,0,35µM
O=C(NCc1ccc(F)cc1)C1CCc2nnc(C3CCN([S+](=O)([O-])c4ccccc4Cl)CC3)n21 (stereo unspecified),-,0,-,0,0
CCN(C)C(=O)CCc1c(C)nn(-c2ccccc2)c1Oc1ccccc1F,0,40µM,0,0,?
COc1ccc(-c2cc(C(=O)NC3CC3)c3c(C)nn(-c4ccccc4)c3n2)cc1,-,?,-,0,22µM
CN1CCC(NC(=O)C2(C)CN(Cc3ccccc3)Cc3ccc(Nc4ccccc4)nc32)CC1 (stereo unspecified),0,18µM,0,0,16µM
COC(=O)[C@@H]1Cc2c([nH]c3ccccc23)[C@H]2C[C@@H](N3CCOCC3)C[C@@H](c3ccc(F)cc3)N21,0,?,0,0,?
Cc1ccc(NC(=O)c2ccc3c(c2)N(C)C2CCCCCN2C3=O)cc1 (stereo unspecified),?,?,0,0,?
O=C(c1nc2cccnc2n(C2CCCC2)c1=O)N1CCN([S+](=O)([O-])c2cccs2)CC1,-,?,-,0,0
O=C(NCc1cccc(C(F)(F)F)c1)c1ccc2nnc(Cc3ccc(Cl)cc3)n2c1,-,32µM,-,0,22µM
O=C(Cc1c[nH]c2ncc(-c3ccncc3)cc12)N1CCOCC1,0,0,0,0,?
O=C(NCc1cccc(C(F)(F)F)c1)c1ccc2nc(-c3cccnc3)oc2c1,-,0,-,0,0
CSc1ccc(CNC(=O)c2noc(-c3ccc(F)cc3)n2)cc1,28µM,0,0,?,?
Cc1cc(-c2nc3ncccc3[nH]2)c(C)[nH]1,40µM,?,0,0,?
COc1ccc(CN2C[C@H]3CN(Cc4cccnc4)CCN3C2=O)cc1,0,0,0,0,0
CN(C)C(=O)N1CCC(C(=O)N2CCC(N3Cc4ccccc4C3=O)CC2)CC1,-,0,-,0,?
COc1cc(F)ccc1-c1cc2c(ccn2Cc2ccncc2)c(N2CCOCC2)n1,0,79.4µM,0,0,?
CCNC(=O)Cc1c[nH]c2ncc(-c3cccnc3OC)cc12,0,0,0,0,89µM
O=C(Cc1ccccc1)N1CCC2(CC1)CC(CCOCc1ccccc1)CCO2 (stereo unspecified),-,?,-,0,?
CCc1nc2c(c(-c3ccc(O)cc3)n1)CN(Cc1ccc(C(F)(F)F)cc1)CC2,0,?,0,0,?
O=C(c1ccccc1F)N1CCN(c2nccc(Nc3ccccc3F)n2)CC1,-,35µM,-,0,?
CC(=O)N1Cc2ccccc2CC2(CCCCN2Cc2ccccc2)C1 (stereo unspecified),-,?,-,0,0
O=C(NCCc1ccc(F)cc1)C1CCCCN1Cc1ccc(-c2cccs2)cc1 (stereo unspecified),-,22µM,-,0,?
COc1ccccc1-c1cccc(CN2CCC(NC(=O)c3ccc(F)cc3)CC2)c1,-,40µM,-,0,?
